Bioassay records deposited in PubChem by several laboratories.
In the library only some 1.9% were active in any assay of this set; here they are far more common.
EP2 modulator = modulators of human EP2 prostaglandin E2 receptor; 0.83% of 260,000 active; EP2-expressing cells, cAMP HTRF FRET, PGE2 co-stimulation; induction, % at 25 µM; P43116;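 active means compounds whose cAMP rise, as percent of the full-agonist control response, exceeds 60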;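 further: rat C6 glioma line stably carrying human EP2 under a CMV promoter; the protocol text gives 20 µM as final concentration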
Target sequence (P43116 whole entry, looked up): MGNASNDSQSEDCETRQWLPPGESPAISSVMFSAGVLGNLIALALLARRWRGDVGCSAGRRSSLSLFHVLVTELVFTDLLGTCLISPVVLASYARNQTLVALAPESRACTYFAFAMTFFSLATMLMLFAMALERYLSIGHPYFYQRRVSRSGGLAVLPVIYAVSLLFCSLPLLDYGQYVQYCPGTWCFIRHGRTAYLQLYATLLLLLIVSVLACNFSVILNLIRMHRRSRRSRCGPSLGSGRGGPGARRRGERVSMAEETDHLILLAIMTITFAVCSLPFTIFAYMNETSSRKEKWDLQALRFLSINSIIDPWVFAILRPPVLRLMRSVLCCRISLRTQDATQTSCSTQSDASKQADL
S1P3 antagonist = antagonists of human S1P3 receptor; 0.27% of 170,000 active; CHO S1P3 NFAT-BLA reporter, FRET fluorescence, antagonist mode; inhibition, % at 4.98 µM; Q99500;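 active means inhibition above the plate cutoff, the mean inhibition of test wells on that plate plus 3 SD, cut at about 28% in these data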;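 further: cells challenged with S1P at its EC80 of 0.8 µM; blue over green emission ratio from cleaved BLA substrate after 4 h stimulation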
PGE2 EP2 inh = EP2 receptor (human) inhibition. 0.52% of 260,000 active. C6 glioma cells expressing human EP2, cAMP TR-FRET; cells stimulated with saturating PGE2. AID 1422. P43116. inhibition, % at 25 µM;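 active means percent inhibition above 40 after rounding to a whole number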;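 further: rat C6 glioma host cells with rolipram phosphodiesterase inhibitor present; the protocol text gives 20 µM as final concentration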
S1P4 ag = activates the human S1P4 receptor | O95977 | S1P4-expressing cell line, agonist reporter assay | activation, % at 4.98 µM | 0.35% of 220,000 active; in the data active means activation above about 11%
Pf gamet viab = kills late stage P. falciparum gametocytes; 0.065% of 150,000 active; inhibition, % at 10.9 µM; P. falciparum stage V gametocytes, ATP luminescence, 24 h; AID 743093;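 active means inhibition above the mean plus 3 SD of compounds within the control limits, set per campaign, cut at about 38% in these data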
S1P4 antagonist = blocks the human S1P4 receptor. S1P4-expressing cells, antagonist mode, reporter read-out. AID 1510. O95977. 0.26% of 220,000 active. inhibition, % at 4.98 µM; in the data active means inhibition above about 29%
Numbers stand for hits; i = inactive; nt = no result given; ! = not active in a repeat.

SMILES	EP2 modulator	S1P3 antagonist	PGE2 EP2 inh	S1P4 ag	Pf gamet viab	S1P4 antagonist
Nc1nc(N)c(-c2cccc(C(F)(F)F)c2)c(Cc2cccc(C(F)(F)F)c2)n1	i	nt	62.5	nt	nt	nt
COc1nc(N)nc2c1ncn2[C@@H]1C[C@H](O)[C@@H](CO)O1	i	nt	i	nt	nt	nt
COc1ccccc1CC(=O)N1CCCC(c2nc3sc(C)c(C)c3c(=O)[nH]2)C1 (stereo not drawn)	i	nt	i	nt	nt	nt
C[N+]1(CCC(=O)c2ccco2)CC2CCC(CC2)C1 (stereo not drawn)	i	nt	45	nt	nt	nt
O=C(Cn1c(C(F)(F)F)nc2ccccc21)Nc1ccccc1C(=O)O	i	i	i	i	39	i
Cc1ccc(C)c2[nH]c(=O)c(C(c3nnnn3Cc3ccccc3)N3CCCCCC3)cc12 (stereo not drawn)	74.8	nt	i	nt	nt	nt
O=C(Cc1ccc(F)cc1)N1CC[C@@H](c2ccccc2)[C@H](O)C1	i	nt	i	nt	nt	nt
Cc1ccccc1CNC1CCCCC1	i	i	i	i	i	i
CNc1nc2c(C)cccn2c(=O)c1C=NCc1ccccc1	61	nt	nt	i	i	i
Cc1nnc(NC(=O)c2nn(CC(C)C)c(=O)c3ccccc23)s1	i	i	i	i	i	i
CCSc1nc2sc3c(c2c(=O)n1C)CCCC3	61	nt	i	nt	nt	nt
O=C(NCCCN1CCC(Cc2ccccc2)CC1)C1CC(=O)N(C2CCCC2)C1 (stereo not drawn)	i	104	i	i	nt	i
COc1cccc(/C=N/N2C(=O)C3C4c5ccccc5C(c5ccccc54)C3C2=O)c1OC (stereo not drawn)	i	nt	i	13	nt	i
O=C(O)CNC(=O)[C@H]1NC(C(F)(F)F)(C(F)(F)F)OC1(C(F)(F)F)C(F)(F)F	i	nt	42	nt	nt	nt
O=c1[nH]cnc2c1ncn2C1O[C@H](CO)[C@@H](O)[C@H]1O (stereo partly drawn)	i	nt	i	nt	nt	nt
Brc1cc2c(cc1/C=N/Nc1nc3ccccc3s1)OCO2	i	nt	41	i	i	i
CCCSC1=N/C(=C/c2ccsc2)C(=O)N1c1ccccc1	63	i	i	i	nt	i
COc1ccc(Cn2c(/C=C/c3ccccc3)nc3ccccc32)cc1	i	nt	i	i	i	i
C=CCN1CCN(C(c2ccc(Cl)cc2)c2nnnn2CCc2ccc(OC)c(OC)c2)CC1 (stereo not drawn)	i	104	i	i	i	i
Oc1ccc(C(c2nnnn2C2CCCC2)N2CCN(c3nc4ccccc4s3)CC2)cc1 (stereo not drawn)	i	nt	i	nt	nt	nt
C[C@@H](NC(=O)/C(C#N)=C/c1ccc(O)c(O)c1)c1ccccc1	i	nt	i	nt	nt	nt
CC1(C)CC[C@]2(C(=O)O)CC[C@]3(C)C(=CCC4[C@@]5(C)CC[C@H](O)[C@@](C)(CO)C5CC[C@]43C)C2C1 (stereo partly drawn)	i	nt	i	nt	nt	nt
Cc1nn(CC(=O)NCCCc2ccccc2)c(=O)c2cc3sccc3n12	i	nt	nt	nt	nt	nt
Cc1ccc(-c2nc3c(c(=O)[nH]c(=O)n3Cc3ccccc3)n2C)s1	i	i	i	i	nt	i
COc1ccc(N=c2ssnc2Cl)cc1	i	nt	76	i	nt	i
SMILES	EP2 modulator	S1P3 antagonist	PGE2 EP2 inh	S1P4 ag	Pf gamet viab	S1P4 antagonist
Clc1ccc(N=c2ssnc2Cl)cc1	i	nt	110	i	nt	i
COc1cccc(N2CCN(c3ncnc4c3[nH]c3ccc(F)cc34)CC2C)c1 (stereo not drawn)	i	nt	99	i	nt	i
Cc1onc(-c2ccccc2Cl)c1C(=O)Nc1sc2c(c1C(N)=O)CCC(C)C2 (stereo not drawn)	62	nt	nt	i	i	i
O=C(c1ccco1)N(Cc1ccco1)c1nc(-c2ccccc2)cs1	77.8	nt	i	nt	nt	nt
CC1(C)CC(N(Cc2ccc(F)cc2)Cc2cccnc2)CC(C)(C)N1	i	nt	i	nt	nt	nt
O=C(O)C1=C/C(=C(/c2ccccc2)c2cc(C(=O)O)c(O)c3ccccc23)c2ccccc2C1=O	i	nt	40!	nt	nt	nt
S=c1nc(Cc2ccc(Cl)cc2)[nH]c2ccccc12	i	i	i	i	i	i
CC(C)[C@]1(Cl)CC[C@H]2[C@]3(C)CCC[C@@](C)(C(=O)O)[C@H]3C[C@@H](Cl)[C@]2(Cl)[C@H]1Cl	i	nt	48	nt	nt	nt
CCOc1ccc2[nH]c(=O)c(CN(CCc3ccccc3)Cc3nnnn3C3CCCCC3)cc2c1	62.1	nt	i	nt	nt	nt
CCc1ccc2[nH]c(=O)c(C(c3nnnn3Cc3ccco3)N3CCC(C)CC3)cc2c1 (stereo not drawn)	61	nt	i	i	i	i
Cn1ccnc1Sc1nc(Nc2cccc(Cl)c2)nc(N2CCOCC2)n1	61	i	i	i	i	i
